# MIN6 prolif-1: MIN6 beta-cell proliferation induction | MIN6 cells proliferation, ATPlite luminescence, 48 h; cells starved in 0.2% serum; 100% = growth in 10% serum | proliferation, % at 10 µM | actives 0.29% (n = 330,000);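 active means compounds whose signal lies at least 3.5 SD above the mean of all wells on their plate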;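 further: 0% = DMSO-treated cells in low-serum medium and 100% = 10% serum control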
# Calpain2 inh: inhibitors of pig calpain II; purified calpain II, fluorogenic peptide substrate, 30 min; inhibition, % at 16 µM; actives 0.37% (n = 220,000); AID 1236;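 active means inhibition above about 50%, limit read from the data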
# aDG glyco act: increases alpha dystroglycan glycosylation | Pro5-aDG cells, alpha-DG glycosylation AlphaScreen (IIH6); 0% Pro5, 100% B10-LARGE cell signal | actives 0.22% (n = 360,000) | activation, % at 10 µM | AID 624168;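 active means activation of at least 8% versus controls, or a plate z-score of at least 8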;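 further: Pro5 are CHO cells carrying HIG-tagged alpha-DG that lacks glycosylation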
# Cardio protect: protects H9c2 cardiomyocytes from peroxide injury; H2O2 injury protection, ATPLite, 2 h; protection from H2O2 cell death, % at 20 µM; actives 0.63% (n = 360,000); AID 588492;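 active means compounds giving at least 50% protection of heart cells from peroxide-induced death in the single-dose screen, raw or plate-pattern-corrected value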;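 further: 0% = DMSO wells with peroxide and 100% = DMSO wells without peroxide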
# TAG inh: inhibitors of triacylglycerol accumulation. AID 651582. H9c2 cells, Nile Red lipid (TAG) fluorescence; cells loaded with 200 µM oleic acid. actives 0.66% (n = 230,000). inhibition, % at 12.5 µM;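 active means pattern-corrected inhibition of lipid staining of at least 50% with the nuclear-stain viability signal not falling by more than 50%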;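 further: 0% = DMSO wells and 100% = triacsin C control wells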
# FAS TE block: inhibitors of human fatty acid synthase thioesterase domain. inhibition, % at 15 µM. P49327. recombinant FAS-TE, OMFH fluorogenic substrate, fluorescence endpoint. actives 0.67% (n = 360,000). AID 602261;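 active means compounds whose normalised, plate-corrected inhibition of enzyme fluorescence in the single-dose primary screen is 50% or more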;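 further: 0% = DMSO with enzyme and 100% = substrate without enzyme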
# MIN6 prolif-2: MIN6 beta-cell replication induction, confirmed. shares compounds with MIN6 prolif-1. 920 tested, under 10 active. MIN6 beta-cell proliferation, ATPlite luminescence, 48 h; cells kept in 0.2% serum; scaled between 0.2% and 10% serum. proliferation increase, % at 50 µM;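 active means proliferation increase above 40% at any of the four tested concentrations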
# Numbers without * were called inactive; . = not tested or not shown. A selection: hits, their analogues and other compounds. The true share with any hit is near 2.3%.
SMILES,MIN6 prolif-1,Calpain2 inh,aDG glyco act,Cardio protect,TAG inh,FAS TE block,MIN6 prolif-2
COc1ccc(/C=N/Nc2nc(N3CCCC3)nc(N3CCCC3)n2)cc1,.,21,0,33,.,2,.
COc1ccccc1N(CC(=O)NC(C)C)S(=O)(=O)c1cccs1,8.3*,29,0,7,.,-11,1
O=C(Nc1ccc(-c2csc(Nc3ccc(Cl)cc3)n2)cc1)c1ccccc1,-4,.,0,-9,-4,15,.
Cn1c(=O)c2c(nc(OCc3ccccc3)n2C)n(C)c1=O,16*,6,0,30,-20,-4,5
COCCC(=O)N1CCC(Oc2ccc(C(=O)N(C)C3CCCCC3)cc2)CC1,6.6*,.,0,-6,-6,-4,-3
CCOC(=O)c1ccc(NC(=S)NCc2ccco2)cc1,-1,10,0,-4,-2,4,.
CCN1CCN(C(=O)C2CCN(S(=O)(=O)c3ccc(SC)cc3)CC2)CC1,16*,.,0,4,.,-4,-1
COc1ccccc1Nc1nc(N)nc(CN2CCN(Cc3ccccc3)CC2)n1,-1,-37,0,5,-13,-5,.
O=C(/C=C1\OCc2ccccc21)OCc1ccccc1,.,.,0,.,.,.,.
CC(C)CCNC(=O)CN1N=C(c2ccc(Cl)cc2)CCC1=O,7.3*,.,0,0,.,10,-2
CCOc1ccccc1NC(=O)N1CCC(NC(=O)c2ccccc2C)CC1,7.8*,3,0,5,-7,-1,2
O=C1OCc2ccc(NC(=O)C3CC3)cc21,0,-8,0,-1,60,0,.
O=C(Nc1c(Cl)cc(Cl)cc1C(=O)NCCN1CCOCC1)c1ccc(Cl)cc1Cl,8.7*,23,0,25,.,-5,1
COC(=O)/C=C/c1c(C)nc(NCc2ccccc2)nc1Cl,-2,.,0,-6,.,-3,.
CC(=O)c1ccc(N(CC(=O)NC2CCCCC2)C(=O)c2csnn2)cc1,6.6*,.,0,2,.,-8,0
COc1ccccc1N(CC(=O)NC1CCCCC1)S(=O)(=O)c1cccs1,3,-17,0,-2,-7,5,.
COc1ccc(Cl)cc1NC(=O)CN(C)C(=O)Cn1c(=O)oc2ccccc21,-2,.,0,0,32,-5,.
O=C(NCC1CCCO1)c1ccccc1OCc1ccc(Cl)cc1 (centres undefined),15*,.,0,-2,-14,5,-4
CNc1nc(Nc2ccccc2)nc(OCC(F)(F)F)n1,7.0*,28,0,2,1,-2,1
CCN(CC)S(=O)(=O)c1cccc(-c2nnc(SCC(=O)c3cc(C)n(C)c3C)o2)c1,12*,15,0,-1,-4,17,1
O=C1Nc2cc(C(=O)NCCN3CCCCCC3)ccc2S/C1=C\c1ccccc1,-4,.,0,-16,.,-8,.
O=C(c1ccc(CS(=O)Cc2ccc(Cl)cc2)o1)N1CCN(C2CCCCC2)CC1 (centres undefined),.,.,0,3,-9,-5,.
COC(=O)N[C@H](CC(C)=O)c1ccccc1,12*,-3,.,.,.,.,0
O=C(NCc1ccccn1)C1CCCN(S(=O)(=O)c2ccc(Br)cc2)C1 (centres undefined),5.8*,12,0,-2,1,-8,0
Cc1csc2nc(NC(=O)c3ccccc3)sc(=O)c12,-3,-28,0,-12,-15,3,.
SMILES,MIN6 prolif-1,Calpain2 inh,aDG glyco act,Cardio protect,TAG inh,FAS TE block,MIN6 prolif-2
COc1ccc(-c2nnc(-c3ccc(Br)o3)o2)cc1OC,7.2*,-41,0,7,10,-4,2
COc1ccccc1NS(=O)(=O)c1cc(NC(=O)c2cccc(S(=O)(=O)N(C)C)c2)ccc1N1CCOCC1,-5,.,0,3,27,35,.
CCN(CC)S(=O)(=O)c1cccc(-c2nnc(SCCOc3ccccc3)o2)c1,-3,-17,1,-13,8,3,.
N#CC(c1ccc(Cl)cc1)N1CCOCC1 (centres undefined),-2,7,0,-6,17,-7,.
NS(=O)(=O)c1ccc(NC(=S)NCc2ccccc2Cl)cc1,5.3*,29,0,2,12,-3,-6
COc1ccc(-c2oc3ccc(-c4ccc5c(c4)OCO5)cc3c2C#CC2(O)CCCCC2)cc1,-9,.,0,-13,-5,37,.
COc1cc(C(=O)C(=O)N2CCN(c3ccccc3)CC2)cc(OC)c1OC,.,.,0,.,.,.,.
Cn1c(COc2ccccc2)nnc1SCC(=O)NC1CCCC1,2,.,0,2,.,-5,.
O=C(NC1CCCC1)C(c1ccncc1)N(C(=O)c1csnn1)c1ccc(F)c(Cl)c1 (centres undefined),5.9*,.,0,-5,.,-4,0
CC1CCN(CC(=O)Nc2nc(-c3ccccc3)cs2)CC1,6.2*,.,0,7,.,12,-6
Cc1ccc(C)c(N(C(=O)c2ccco2)C(C(=O)NC2CCCC2)c2ccco2)c1 (centres undefined),5.7*,.,0,6,.,0,-6
Cc1noc(C)c1C(=O)OC(C)C(=O)c1c[nH]c2ccccc12 (centres undefined),.,.,0,9,-4,-3,.
CCOC(CCn1c(SCc2cccc([N+](=O)[O-])c2)nc2ccccc2c1=O)OCC,-3,18,0,2,.,31,.
CC(=O)C1=C(C)OC(N)=C(C#N)C1c1cc2cccc(C)c2nc1Cl (centres undefined),-3,-8,0,6,-6,0,.
Cc1cccc(-c2c3c(=O)n(C)c(=O)n(C)c3c3cccnn23)c1,9.0*,-10,0,5,-19,1,-2
S=c1[nH]nc(CN2CCCCC2)n1Cc1ccccc1,8.0*,-25,0,-6,-15,-2,2
CCOC(=O)c1c(NC(=O)CC)sc(C(=O)NC2CCCC2)c1C,8.1*,.,0,-4,.,4,-4
CCN(Cc1ccncc1)C(=O)c1cccc(S(=O)(=O)N2CCCCC2)c1,0,.,0,4,8,-6,.
COc1cc(OC)cc(-c2nc(-c3cccs3)no2)c1,7.7*,4,0,-2,-13,16,1

# Source: PubChem BioAssay (several laboratories)
